# Laboratory results taken from PubChem BioAssay AID504452 (The Scripps Research Institute Molecular Screening Center, 2011).
# Calls of active or inactive are those of the source. No stated cut-off is given here; in the data, active means activation above about 85%; inactive means the rest.
# Target: Peroxisome proliferator-activated receptor gamma (Homo sapiens) (UniProt P37231)
# Assay: partial agonism at human PPARgamma receptor – cell-based, luciferase reporter, luminescence, primary screen (AID 504452);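 further: Cos-1 cells carrying PPARgamma and a response element luciferase reporter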
# Details: cell-based PPARg luciferase reporter, at 5 µM, stronger effect = higher value; activation (% of full agonist control): measured here: relative to full agonist control
# Peroxisome proliferator-activated receptor gamma (Homo sapiens), sequence (P37231 whole entry, looked up): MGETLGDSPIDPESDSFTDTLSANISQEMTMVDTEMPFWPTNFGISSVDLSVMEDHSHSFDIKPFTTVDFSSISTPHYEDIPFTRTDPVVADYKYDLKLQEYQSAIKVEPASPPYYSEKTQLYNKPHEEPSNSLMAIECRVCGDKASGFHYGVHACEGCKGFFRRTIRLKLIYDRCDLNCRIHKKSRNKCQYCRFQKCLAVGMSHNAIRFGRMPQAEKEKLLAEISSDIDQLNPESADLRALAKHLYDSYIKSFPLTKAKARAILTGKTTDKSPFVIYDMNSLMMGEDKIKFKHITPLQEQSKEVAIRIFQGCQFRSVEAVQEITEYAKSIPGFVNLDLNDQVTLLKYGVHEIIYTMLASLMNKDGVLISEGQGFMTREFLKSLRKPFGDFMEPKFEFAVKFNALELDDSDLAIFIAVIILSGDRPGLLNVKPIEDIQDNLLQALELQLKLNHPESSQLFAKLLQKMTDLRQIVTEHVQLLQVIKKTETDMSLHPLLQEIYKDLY
Compound,activation (% of partial agonist control),activation (% of full agonist control)
O=C(NCCc1c[nH]c2ccccc12)N[C@@H](Cc1ccccc1)C(=O)O,73.7% (inactive),33.3%
CCOc1cc(N2CCOCC2)c(OCC)cc1NC(=O)c1ccc2ccccc2n1,103% (active),46.5%
Cc1cccc(Cn2cc3c(=O)n(Cc4cccc(F)c4)nc-3c3ccccc32)c1,84.2% (inactive),38%
Cc1ccc2nc(N3C(=O)C(O)=C(C(=O)c4ccco4)C3c3ccc(C)o3)sc2c1 (centres undefined),126% (active),56.8%
Cc1cc(N2C(=O)C(O)=C(C(=O)c3ccco3)C2c2cccc(Cl)c2)no1 (centres undefined),55.9% (inactive),25.2%
COc1ccc(N2CCN(C3CC(=O)N(Cc4ccc(N5CCCC5=O)cc4)C3=O)CC2)cc1 (centres undefined),61.2% (inactive),27.6%
Cc1cccc(NC(=O)CSc2nc(=O)n(CCN3CCOCC3)c3c2CCCC3)c1C,73.2% (inactive),33.1%
CCC(=O)Nc1nonc1-c1nc2ccccc2n1Cc1cccc2ccccc12,55.5% (inactive),25.1%
O=C(Cc1ccccc1)n1nc(-c2ccco2)nc1SCc1ccccc1,81.8% (inactive),37%
COc1ccc(-c2ccc(CCC(=O)O)n2CC(=O)Nc2ccccc2C)cc1,77.7% (inactive),35.1%
O=C(N[C@@H]1CCC(=O)N(CC[C@H](Oc2ccccc2)c2ccccc2)CC1)OCc1ccccc1,62.1% (inactive),28.1%
NC(=O)C1CCCN(Cc2c(C(=O)N3CCc4ccccc4C3)nc3ccc(Cl)cn23)C1 (centres undefined),66.9% (inactive),30.2%
O=C1C(=O)N(CCCn2ccnc2)C(c2ccc(Cl)cc2)/C1=C(\O)c1ccc2c(c1)OCCO2 (centres undefined),91.9% (active),41.5%
N#Cc1ccc(C(=O)Nc2cc(-c3ccc(F)cc3)nn2-c2ccccc2)cc1,60.6% (inactive),27.4%
CC(Oc1cccc(Cl)c1)C(=O)Nc1cc(S(=O)(=O)N2CCOCC2)ccc1N1CCCC1 (centres undefined),78.1% (inactive),35.3%
CC(Oc1ccc(F)cc1)C(=O)Nc1cc(S(=O)(=O)N2CCOCC2)ccc1N1CCCC1 (centres undefined),75.1% (inactive),33.9%
O=c1c2cn(Cc3ccc(F)cc3)c3ccc(F)cc3c-2nn1Cc1ccc(F)cc1,108% (active),48.9%
CC(OC(=O)CNC(=O)c1ccc(F)cc1)C(=O)Nc1ccc(S(=O)(=O)N2CCOCC2)cc1 (centres undefined),77.2% (inactive),34.9%
O=C(Cc1c(C(=O)O)[nH]c2ccccc12)Nc1ccc2c(c1)OCO2,17.6% (inactive),7.95%
O=C(Cn1c(=O)c(=O)n(Cc2ccccc2)c2ccc(Cl)cc21)NCC1CCCO1 (centres undefined),68.9% (inactive),31.1%
CCOc1cccc(/C(O)=C2/C(=O)C(=O)N(Cc3cccnc3)C2c2ccco2)c1 (centres undefined),68.2% (inactive),30.8%
O=C(CN1c2cccc3cccc(c23)S1(=O)=O)N1CCN(c2ccc(F)cc2)CC1,75.5% (inactive),34.1%
Cc1cc(C(=O)CN2C(=O)C(=O)N(Cc3ccccc3)C2=O)c(C)n1Cc1ccc(F)cc1,84.1% (inactive),38%
O=C(CN1CCOC1=O)N1CCCC(N2CCN(c3cccc(C(F)(F)F)c3)CC2)C1 (centres undefined),58.8% (inactive),26.5%
O=C(CNC(=O)c1nc[nH]c1C(=O)N1CCc2ccccc2C1)OCc1ccccc1,89.3% (active),40.3%
Cc1ccc(S(=O)(=O)Nc2ccccc2F)cc1C(=O)N1CCN(c2ccccc2O)CC1,73% (inactive),33%
O=C(O)CC(NC(=O)C(c1ccccc1)c1ccccc1)c1ccc(F)cc1 (centres undefined),61.3% (inactive),27.7%
